# Compound activity (PubChem BioAssay)
# MLL CXXC-DNA inh: qHTS Fluorescence Polarization Assay for Inhibitors of MLL CXXC domain - DNA interaction. hit rate 0.037% among 290,000. AID 2662, 2010. Potency, µM (highest dose often 115 µM), for inactives: at the top dose activity change, negative = inhibition, hits mostly inhibitors. MLL-CXXC / FITC-HOXA9 DNA fluorescence polarization; active = well fitted inhibition curve with a large enough effect in the polarisation, with a control signal flat, not every such curve was filed as active; inconclusive = small, poorly fitted or top-dose-only effect, or effect the other way, or a change in a side signal; inactive = no such curve, though single readings can be large or run the other way; the % refers to the polarisation; also: potency is read from the fitted curve at half-maximal effect
#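 Purified MLL-CXXC (added from a 7 uM solution) was preincubated 5 min at ambient with pinned compounds in 50 mM Tris-HCl pH 7.5, 50 mM NaCl, 1 mM DTT, 0.05% BSA. Fluorescein-labeled HOX-A9 DNA (50 nM solution) followed, 30 min, then polarization read.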
# p53 reactivation: qHTS assay for re-activators of p53 using a Luc reporter. hit rate 0.063% among 320,000. H1299 p53-A138V BP100-luciferase reporter, luminescence, 24 h. Potency, µM (doses to about 92.2 µM), for the others: at the top dose activity change, positive = activation, actives largely listed as activators; also: potency is read from the fitted curve at half-maximal effect; % of control where 0% means no effect; nearly all actives have a fitted effect of over 45% in size
#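 p53-null H1299 cells stably carrying temperature-sensitive p53-A138V and a BP100-luciferase reporter were pinned with compounds (4-point, 1:5 series) and held 24 hrs at 37 deg C. Luminescence was read 10 min after detection reagent.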
# Menin-MLL TR inh: qHTS Assay for Inhibitors Targeting the Menin-MLL Interaction in MLL Related Leukemias: Competition With Texas Red Labeled MLL-derived Mutant Peptide; O00255; Menin + Texas Red MLL mutant peptide, fluorescence polarization; Potency, µM (doses to about 61.6 µM), inactives show at the highest dose FP activity change, negative = inhibition, usual class: inhibitors; hit rate 0.23% among 270,000; active = well fitted inhibition curve with a large enough effect in the polarisation, with a control signal flat, not every such curve was filed as active; inconclusive = small, poorly fitted or top-dose-only effect, or effect the other way, or a change in a side signal; inactive = no such curve, though single readings can be large or run the other way; the % refers to the polarisation; also: potency is read from the fitted curve at half-maximal effect; % of control where 0% means no effect
# Target sequence (O00255 whole entry, looked up): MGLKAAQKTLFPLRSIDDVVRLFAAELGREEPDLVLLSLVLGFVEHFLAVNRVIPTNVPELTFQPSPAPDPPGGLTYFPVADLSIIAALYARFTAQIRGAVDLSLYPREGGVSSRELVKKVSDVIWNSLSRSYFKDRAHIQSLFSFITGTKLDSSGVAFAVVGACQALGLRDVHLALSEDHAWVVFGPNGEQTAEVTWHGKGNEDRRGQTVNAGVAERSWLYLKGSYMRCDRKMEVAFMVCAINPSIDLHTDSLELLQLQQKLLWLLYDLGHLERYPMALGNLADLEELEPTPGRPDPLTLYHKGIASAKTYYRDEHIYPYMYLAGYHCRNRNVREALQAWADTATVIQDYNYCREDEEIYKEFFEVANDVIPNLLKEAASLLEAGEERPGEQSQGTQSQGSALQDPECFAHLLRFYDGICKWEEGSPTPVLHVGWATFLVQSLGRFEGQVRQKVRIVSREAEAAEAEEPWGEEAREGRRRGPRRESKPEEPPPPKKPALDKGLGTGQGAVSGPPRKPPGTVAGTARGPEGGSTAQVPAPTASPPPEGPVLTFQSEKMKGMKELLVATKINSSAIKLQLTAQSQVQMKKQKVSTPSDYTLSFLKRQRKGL
# ClpP mod: qHTS Assay for Activators of ClpP; ATP-dependent Clp protease proteolytic subunit (Bacillus subtilis (strain 168)), P80244; purified B. subtilis ClpP, FRET peptide cleavage, 20 min; Potency, µM (top dose mostly 57.5 µM), for the others: at the highest dose activity change, negative = active; hit rate 1.9% among 340,000; AID 651965, 2013; active = well fitted falling curve with a large enough effect; inconclusive = small, poorly fitted or top-dose-only effect; inactive = no such curve, though single readings can be large or run the other way; also: potency is read from the fitted curve at half-maximal effect; the source files actives as falling curves though it sought activators and does not explain the sign; nearly all actives have a fitted effect of over 65% in size
#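 ClpP 10 microg/mL final, pH 8 Tris/KCl buffer with BSA, glycerol, Tween-20; compound pinned in; FRET-FV substrate; RT 20 min; Ex320/Em430; ΔFRET vs ADEP 5.8 microM, DMSO, no enzyme.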
# Menin-MLL FL inh: qHTS Assay for Inhibitors Targeting the Menin-MLL Interaction in MLL Related Leukemias: Competition With Fluorescein Labeled MLL-derived Peptide; Fluorescence polarization, fluorescein-MLL peptide displacement from menin; FP activity change, % at 61.4 µM; 290,000 tested, under 10 active; AID 1766, 2009; active = well fitted curve in the direction sought with a large enough effect in the polarisation, not every such curve was filed as active; inconclusive = small, poorly fitted or top-dose-only effect, or effect the other way, or a change in a side signal; inactive = no such curve, though single readings can be large or run the other way; the % refers to the polarisation; also: % of control where 0% means no effect
# MLL CXXC Fl: qHTS Fluorescence Polarization (FP) Assay for Inhibitors of MLL CXXC domain - DNA interaction: Fluorescein FP | shares compounds with MLL CXXC-DNA inh | MLL CXXC-DNA binding, fluorescein FP | Potency, µM (top dose mostly 345 µM), for the others: at the highest dose activity change, negative = inhibition, actives largely listed as inhibitors | hit rate 70% among 200; also: potency is read from the fitted curve at half-maximal effect; nearly all actives have a fitted effect of over 80% in size
# MLL CXXC FP-TR: qHTS Fluorescence Polarization (FP) Assay for Inhibitors of MLL CXXC domain - DNA interaction: Texas Red FP | shares compounds with MLL CXXC-DNA inh | MLL CXXC-DNA binding, Texas Red fluorescence polarization | Potency, µM (series often up to 345 µM), inactives show at the top dose activity change, negative = inhibition, usual class: inhibitors | hit rate 40% among 200 | AID 624161, 2012; also: potency is read from the fitted curve at half-maximal effect; % is scaled to controls: 0 for no effect and ±100 for the full control effect; nearly all actives have a fitted effect of over 75% in size
# MLL CXXC TRF: qHTS Fluorescence Polarization (FP) Assay for Inhibitors of MLL CXXC domain - DNA interaction: HTRF Assay; shares compounds with MLL CXXC-DNA inh; MLL CXXC-DNA binding, HTRF, biochemical; Potency, µM (titrated, usually from 172 µM), for the others: at the top dose activity change, negative = inhibition, hits mostly inhibitors; hit rate 30% among 210; AID 624162, 2012; also: % is scaled to controls: 0 for no effect and ±100 for the full control effect; nearly all actives have a fitted effect of over 80% in size
# * hit, by the source's call; ? = inconclusive; / = not tested or not shown; ! = not active in a repeat; [ ] = remark or other dose. Many of the other results were omitted from the sample, so hits are more common in it than they were. Unless noted, calls follow the shape of the dose curve; as a rule, active = well fitted curve in the direction sought with a large enough effect; inconclusive = small, poorly fitted or top-dose-only effect, or another doubt; inactive = no such curve, though single readings can be large; an effect the other way counts as inactive or inconclusive.
SMILES,MLL CXXC-DNA inh,p53 reactivation,Menin-MLL TR inh,ClpP mod,Menin-MLL FL inh,MLL CXXC Fl,MLL CXXC FP-TR,MLL CXXC TRF
CN(C)c1ccc(C=O)c(O)c1,/,/,/,-3%,/,/,/,/
CCCCn1c(SCC(=O)c2ccccc2)nc2c(sc3ccccc32)c1=O,/,/,/,-5%,/,/,/,/
O=C(CSc1cccc2cccnc12)OCC(=O)c1ccccc1,1%,2%,19%,25µM*,3,/,/,/
CCC(C)Sc1cccc(-c2nc3cc(C)ccn3c2NC2CCCCC2)c1 (stereo not given),/,17%,/,14µM*!,/,/,/,/
NC(=O)CN1C(=O)C(=O)N(Cc2cccc(Cl)c2)C1=O,?,10%,3%,0%,2,66%,-9%,-3%
Cc1cccc(-n2c(C)cc(C=C3C(=O)c4ccccc4C3=O)c2C)c1,32µM*,?,?,-2%,?,142µM*,?,41%
Cc1ccc2c(/C=C/c3c[nH]c4ccccc34)ccnc2c1C,/,/,/,-11%,/,/,/,/
O=C(O)/C=C/C(=O)c1c(-c2ccccc2)[nH]c2ccccc12,?,-69%,80%,2%,5,7.1µM*,159µM*,49µM*
O=C(Nc1ccc(F)cc1F)Nc1csc2ccccc12,0%,24%,/,11µM*,6,/,/,/
C/C(=C\C(=S)Nc1ccccc1)Nc1ccc2ccccc2c1,0%,?,18%,35µM*,0,/,/,/
O=C(CNC(=O)c1cc2c(n(-c3ccccc3)c1=O)CCCC2=O)c1ccccc1,-10%,-10%,/,28µM*,/,/,/,/
CC1(C)Cc2c(C#N)c(NCCN3CCOCC3)nc(-c3ccccc3)c2CO1,2%,-4%,/,/,1,/,/,/
CSCC[C@H](NC(=O)[C@H](Cc1c[nH]c2ccccc12)NC(=O)CNC(=O)[C@H](Cc1ccc(O)cc1)NC(=O)[C@H](C)NC(=O)[C@H](CCC(=O)O)NC(=O)[C@H](CCC(=O)O)NC(=O)[C@H](CCC(=O)O)NC(=O)[C@H](CCC(=O)O)NC(=O)[C@H](CCC(=O)O)NC(=O)[C@H](CC(C)C)NC(=O)[C@H](Cc1c[nH]c2ccccc12)NC(=O)[C@@H]1CCCN1C(=O)CNC(=O)[C@@H]1CCC(=O)N1)C(=O)N[C@@H](CC(=O)O)C(=O)N[C@@H](Cc1ccccc1)C(=O)NCC(=O)O,/,/,-7%,/,-2,/,/,/
Nc1c(S(=O)(=O)c2ccccc2)c2nc3ccccc3nc2n1C1CC1,1%,-2%,3%,/,-2,/,/,/
Brc1ccc(C2=CC(c3cccs3)n3ncnc3N2)cc1 (stereo not given),?,0%,?,32µM*,?,/,/,/
O=C(NCc1cccs1)c1nn(-c2ccccc2)nc1CO,/,/,/,3%,/,/,/,/
